Hit rate of the full screen: of about 48,000 compounds, about 13,000 (27%) showed an effect of 50% or more. This is one part of the list.
Test system: Wolbachia pipientis
Assay: Anti-Wolbachia Cell-Based Screen
Assay type: functional
Design: scale not given: in the data most compounds retested in dose-response had high values
Conditions: 5 µM

SMILES | Percent Effect [%]
Cc1ncc(CNCC2CCCN2c2cccnn2)s1 (stereo not given) | 6.124
c1cnc(Nc2cncc(C3CCCN(c4cnccn4)C3)n2)nc1 (stereo not given) | 136.5
CNC(=O)C1CN(c2ccnc(C)n2)CCN(C2CCOCC2)C1 (stereo not given) | 102.7
Cc1ccc(Nc2nccc(C3CN(CC(N)=O)C3)n2)nc1 | -11.37
Cn1c(CCCNc2nccnc2C#N)nc2ccccc21 | -4.565
Cc1cc(C(=O)N2CCCC3(CN(C)C(=O)O3)C2)c2ccc(F)cc2n1 (stereo not given) | -8.064
CNc1cncc(C2CCCN2Cc2ccccn2)n1 (stereo not given) | -6.614
Cc1ccc2[nH]c(-c3cn(C4CCNCC4)nn3)nc2c1C | 9.5
CN(C)CC(=O)N1Cc2nc(C(=O)NCc3ccccc3)oc2C1 | 4.563
Cc1cc(NC(=O)CN(C)CC2CCCN2c2cccnn2)n(C)n1 (stereo not given) | -5.162
COCCN(Cc1ccc(F)cc1Cl)C(=O)c1cc(C)n[nH]1 | 6.366
CC(C)N(C)Cc1cnc2n1CCN(Cc1ccco1)C2.O=C(O)C(F)(F)F.O=C(O)C(F)(F)F | 165.9
CC(C)CS(=O)(=O)CC(=O)N1CCCC1c1noc(C2CC2)n1 (stereo not given) | -6.47
Cc1cccc(C(=O)N2C[C@H]3CC[C@@H]2CN(S(=O)(=O)N(C)C)C3)n1 | -20.97
COc1ccc(CN2CCn3cncc3C2)cc1Cn1cncn1 | 18.87
COc1cc(C(N)=O)c(N(C)S(C)(=O)=O)cc1OC | -14.68
COc1cc(NC(=O)c2cscn2)ncn1 | -4.682
CCn1ccnc1CN1CCCN(C(=O)C2(C#N)CCCCC2)CC1 | -5.352
O=C(NCc1nncn1C1CC1)C1(c2ccc(F)cc2)CCCC1 | -0.2127
CCCc1cc(=O)[nH]c2nnc(SCC(=O)NC(C)(C)C)n12 | 7.571
Cc1cc(C)n(CC2CCCN2C(=O)c2cccnc2N(C)C)n1 (stereo not given) | 118
O=C(COCC(F)(F)F)NC1CCCc2cc(OC(F)F)ccc21 (stereo not given) | -1.083
Cc1nn(C)c(Cl)c1C1CCCN1C(=O)c1cccc(C#N)c1 (stereo not given) | 117.2
CC(=O)N1CC(=O)N(c2ccsc2)CC12CCN(Cc1ccoc1)C2 (stereo not given) | 104.4

SMILES | Percent Effect [%]
Cc1nc2sccn2c1C(=O)N1CCc2[nH]cnc2C1 | -1.15
Cc1occc1C(=O)NCC(O)c1ccc(Cl)s1 (stereo not given) | -1.514
Cc1cc(C(F)(F)F)cc(=O)n1CCCn1cnnn1 | -2.026
CC1CCc2nc(NS(=O)(=O)c3cnn(C)c3)sc2C1 (stereo not given) | 97.97
O=C(CCCNCc1ccc(Cl)c2cccnc12)NC1CC1 | -3.748
Cc1cccc(CNC(CN2CCN(C)CC2)c2ccccc2)c1 (stereo not given) | 16.68
Cc1ncsc1C(=O)N(Cc1cccnc1)C1CC1 | 11.29
Cc1ncnc2c1CCN(Cc1nccs1)CC2.O=C(O)C(F)(F)F | -9.134
O=C(NC(CO)CO)c1coc(COc2cccc(F)c2)n1 | 9.537
CC1COCCN1Cc1nc(-c2ccc(Br)s2)no1 (stereo not given) | 104.9
NC(=O)CCCNC(=O)CCc1cc(Br)cs1 | 8.374
COCc1cn(CC2CCN(Cc3c(C)[nH]c4ccccc34)CC2)nn1 | 121.8
Cc1ccccc1-n1cc(CNc2ncnc3c2CCNCC3)cn1 | 113.8
CC(C)c1ccc(-c2nonc2N)cc1 | 135.4
Cc1noc(C)c1CCC(=O)N1CCOCC1CCc1cnccn1 (stereo not given) | 115.4
COCCN(Cc1sccc1C)c1nc(C)nc2sccc12 | -3.328
CC(C)c1nccn1-c1nccnc1C1CCCN1Cc1ccccc1 (stereo not given) | 124.1
Cc1noc(C)c1CN1Cc2cn(C)nc2C(COCC2CC2)C1.O=C(O)C(F)(F)F.O=C(O)C(F)(F)F (stereo not given) | 0.03565
Cc1ccc(N2CCCC3(COCCN(c4cnccn4)C3)C2)nn1 (stereo not given) | 122.4
CC(C)c1nc(C2CCCN2Cc2ccon2)no1 (stereo not given) | 78.63
COc1ccc2c(c1)CCN(Cc1cscn1)CC2 | -16.58
O=C(O)C(F)(F)F.O=C(c1ccnnc1)N1C[C@@H]2C[C@@H](c3nc(C4CC4)cs3)O[C@@H]2C1 | 114.8
Cc1ccc(NCc2cccc3cn[nH]c23)cc1OC1CCOC1 (stereo not given) | 0.01014
CC(C)N(CC(=O)Nc1ccc(Br)cc1Cl)Cc1cccnc1 | -0.1768

SMILES | Percent Effect [%]
CC(C)NC(=O)N1C[C@H](OCc2cccnc2)[C@H]2COC[C@H]21.O=C(O)C(F)(F)F | 112.7
CCOc1ccccc1C(N)CC(C)C (stereo not given) | -6.989
CCc1nc(C)c(CN2CCN(c3ncnc4c(C)csc34)CC2)[nH]1 | 6.188
CCn1cnnc1C1CCN(C(=O)c2cccc(OC)c2OC)CC1 | 96.27
O=C(c1ccc(Br)o1)N1CCCCC1Cn1cccn1 (stereo not given) | 0.8504
O=C1NCCCCC1Sc1nnc(C2CC2)n1C1CC1 (stereo not given) | -22.11
O=C(c1cnc(Cc2c(Cl)cccc2Cl)nc1O)N1CCNCC1 | 20.47
COC[C@@]12CC[C@@H](N3CCOCC3)C[C@H]1CCN(c1nc(CO)cs1)C2 | -10.66
O=C(CCc1cscn1)N1CCCC1c1noc(C2CC2)n1 (stereo not given) | 2.466
CN(C)c1ccc(CNC(=O)NCCc2ccccn2)cn1 | 91.3
CCc1nc(C2CCCN2C(=O)c2ccc(=O)n(CC)n2)no1 (stereo not given) | -10.47
O=C(O)C(F)(F)F.O=S(=O)(NC1CCC12CCN(CC1CC1)CC2)c1ccccc1 (stereo not given) | 2.266
N#Cc1c(F)cccc1NCCCOCC1CCOC1 (stereo not given) | -17.11
O=C(NCC1CCOC1)c1cc(-c2ccc(F)cc2)[nH]n1 (stereo not given) | -3.417
O=C(O)C(c1ccc2[nH]ccc2c1)N1CCOCC1 (stereo not given) | 14
CCc1noc(C)c1C(=O)N(C)Cc1ncc(C)c(OC)c1C | -4.169
Cc1csc(CNC(=O)NCC(O)c2ccc(F)cc2F)n1 (stereo not given) | -0.3867
CCN(CC)C(CNS(=O)(=O)NCc1ccccc1)c1ccco1 (stereo not given) | -8.171
Cc1c[nH]c(C2CCCN(Cc3cccc(C(=O)O)c3)C2)n1 (stereo not given) | 79.24
Cc1cccc(NC2CCN(C(=O)Nc3cccc4[nH]ccc34)CC2)n1 | -4.499
O=C(COCC(F)(F)F)Nc1nncs1 | 9.109
CCC(NCc1cccc(Cl)c1)c1ccccc1OCC(=O)NC (stereo not given) | -3.101
O=C(Nc1nnc(C2CC2)s1)NC1CCN(Cc2ccccc2)C1 (stereo not given) | -1.377
Cc1ccc(Sc2ccc(CN3CCC4(CC3)NCCNC4=O)o2)cc1 | -3.78

SMILES | Percent Effect [%]
O=C(O)C(F)(F)F.O=C(c1cccnc1)N1CCCC2(COCCN(c3ccccc3)C2)C1 (stereo not given) | 104.3
CCCSCC(=O)N1CCN(c2ccc(OC)cc2)CC1C (stereo not given) | 15.77
Cc1cc(-c2nc(-c3ccccn3)nn2C2CCN(C)CC2)nc(C)n1 | -5.062
Cc1ncc(CN(C)C2CCCN(Cc3noc(C4CC4)n3)C2)s1 (stereo not given) | 1.76
CN(Cc1noc2c1CCCC2)C(=O)C1CCOc2ccccc2C1 (stereo not given) | -27.45
CC(C)CNC(=O)C1=NOC2(CCN(Cc3ccoc3)C2)C1 (stereo not given) | 98.99
Cn1cc(-c2csc(N3CCCCCC3)n2)cn1 | -2.114
CN1CCCN(S(=O)(=O)c2cn(C)cn2)c2cc(Cl)ccc21 | -2.244
CCOCC1CN(CCc2ccccc2)Cc2c1cnn2C (stereo not given) | 9.007
CC(C)c1nccn1C(C)C(=O)NCc1noc(Cc2cccs2)n1 (stereo not given) | 8.731
Cc1cccc(Cn2c3c(ccc2=O)CCN(Cc2ccoc2)CC3)n1.O=C(O)C(F)(F)F.O=C(O)C(F)(F)F | 0.1669
O=C(CN1CC(n2cccn2)C1)NCCc1c[nH]c2ccccc12 | -3.25
CN(C)[C@@H]1CN(Cc2ccoc2)C[C@@H]2CCCO[C@@H]21.O=C(O)C(F)(F)F.O=C(O)C(F)(F)F | -4.757
CCc1cccc(C)c1NC(=O)c1ccccc1N(C)S(C)(=O)=O | 89.09
NC(=O)c1cc2c(nc1CCOc1ccc(F)cc1)CCC2 | 109.9
COc1ccc(-c2cc(N)on2)cc1 | 77.55
O=C1NC(=O)c2c3c(nc(O)c21)CCCC3 | 98.35
COc1ccc(-c2cccc(-c3ccn(CCCN(C)C)n3)c2)nn1 | -20.49
O=C(CC1CCCCC1)N1C[C@H]2CC[C@@H]1CN(Cc1cccnc1)C2 | -16.08
N#Cc1ccc(OCCNc2cccc(C(=O)N3CCOCC3)c2)cc1 | -3.52
Cc1c(CN2CCCC2(C)C(=O)N2CCOCC2)cnn1C (stereo not given) | 169.3
COC(=O)C(O)C1CCN(Cc2cccc(-n3cccn3)c2)CC1 (stereo not given) | 8.265
Cc1cc(C)cc(CCC(=O)N2CCN(c3cc(C)nc(N)n3)CC2)c1 | -5.077

Reference: ChEMBL document CHEMBL3988442, “University of Dundee, Small-Polar-MMV Screening Library” (2021)
